# Measured values from the supplement of paper PMC6555819.
# Key:
# Test in all cases: PBM binding z-score (relative to random genomic background probes); higher = stronger binding; sequences stand for … in GC…GCGATTGACAGCGTAGAATGAAGG
# [1] = test system: PPARg:RXRa DBDmut IVT, anti-RXR (DBD mutation: RXRa K156A/R161A, NR concentration 270 nM, RXRa partner concentration 90 nM)
# Method in brief: (§1)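 On custom Agilent 4×180K arrays, double-stranded probes with 34-nt variable regions carried direct-repeat seeds, single-nucleotide variants, half-site ablations or random human genomic background. Ligand-free nuclear receptor dimers were applied for 1 h, and binding was read with antibodies against each partner (one per run). Binding z-scores come from regression-normalized fluorescence, with the random background probes as reference.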
# [2] = test system: PPARg:RXRa IVT, anti-PPARg (NR concentration 270 nM, RXRa partner concentration 90 nM)
# Method in brief: as §1
# [3] = test system: PPARg DBDmut:RXRa IVT, anti-PPARg (DBD mutation: PPARg1 K132A/R137A, NR concentration 270 nM, RXRa partner concentration 90 nM)
# Method in brief: as §1
# [4] = test system: PPARg DBDmut IVT, anti-PPARg (DBD mutation: PPARg1 K132A/R137A, NR concentration 270 nM)
# Method in brief: as §1
# [5] = test system: PPARg homodimer (NR concentration 180 nM)
# Method in brief: as §1
# [6] = test system: PXR:RXRa (NR concentration 270 nM, RXRa partner concentration 90 nM)
# Method in brief: as §1
# [7] = test system: PXR homodimer (NR concentration 270 nM)
# Method in brief: as §1
# [8] = test system: RARa:RXR (NR concentration 270 nM, RXRa partner concentration 90 nM)
# Method in brief: as §1
# [9] = test system: RARa homodimer (NR concentration 270 nM)
# Method in brief: as §1
# [10] = test system: RARb:RXRa (NR concentration 270 nM, RXRa partner concentration 90 nM)
# Method in brief: as §1
Sequence,PBM binding z-score [1],PBM binding z-score [2],PBM binding z-score [3],PBM binding z-score [4],PBM binding z-score [5],PBM binding z-score [6],PBM binding z-score [7],PBM binding z-score [8],PBM binding z-score [9],PBM binding z-score [10]
AGTCAAAGTTCAGCACGAGGTAACGTAAAGCACG,-0.116,2.28,0.538,0.124,1.92,3.35,1.01,3.13,1.12,4.66
CAAACTAGGTCAAAGGTCAAAATCGAGCCAACCA,8.4,9.49,5.76,3.58,5.14,6.99,1.48,8.9,2.19,5.94
CCTACTGGGCCAATGTCATTGATCAGTCAAAGCA,3.94,2.99,-0.0732,-0.746,-0.246,-0.427,-0.747,-0.51,-1.11,0.363
AGTCAAAGTTCATCTAGGTATCGTAAGATATGCT,0.0537,2.59,0.906,0.493,2.49,5.11,5.44,3.62,1.32,4.95
CGTCAAAGTTCAAGCTAACGTAACAGAAAGCAGC,0.497,1.77,1.34,1.15,3.13,4.47,2.52,3.3,2.21,5.24
CAAACTAGGTCACAGAGGGCAAAGTCCGTGCGTA,8.48,8.83,5.61,4.71,1.95,4.26,4.07,3.86,0.666,4.54
CCTTACGGGTCTCTCCAGGTTATAGCATCGGAGT,0.165,0.161,-0.412,-0.96,0.354,0.294,-0.138,0.923,0.0233,0.15
CCTACTGGGGCACGAAAGGTCATTGATTCAGTGA,5.75,6.88,0.869,0.0108,3.09,5.68,1.16,5.47,0.333,4.41
CCTGCTAGGTCAATGGTCAGCTAAAGCAGCTCGC,4.63,4.19,-1.03,-1.12,0.944,0.92,-0.545,1.82,-0.551,3.73
TGAATGAGGTTTAAGATCAGGGAACGTGGCGTCG,-0.249,0.242,0.0033,-0.732,-0.165,-0.2,-0.311,-0.216,-0.194,0.0151
CAAACTAGGTCACGAAAGGTCAAAGTGGAATGAC,8.3,9.14,4.86,3.3,6.09,7.22,2.33,7.85,4.81,5.72
CAAACTAGGTCACGAAAGGTCAAAGCCGAATGAC,8.59,8.71,2.62,1.68,7.54,6.89,3.03,7.57,4.36,5.74
GATACAGGGTGAAGGCCAGAGTACGCGTATTGAT,0.737,1.34,-0.37,-0.0968,-0.218,-0.324,-0.0784,-0.132,-0.36,0.882
CCCGCTAGGTCATGGTCAGCTAATCTACAGTATG,3.87,3.52,-0.299,-0.741,1.77,1.49,-0.038,2.33,0.196,3.83
ATCGAAAGGTCGACGAGGTGAGTATGCACCGTTT,0.283,1.96,0.899,0.519,1.67,2.99,0.682,3.5,0.243,3.99
TAGCCTAGGTCATTCAGGCGCCAGTATAGAAAGC,1.59,2.61,0.787,-0.107,1.85,1.68,-0.342,2.44,-0.00217,3.56
ACTTACGGGTCAAGGAGGTTATAGCACGCGTATA,2.9,3.94,1.06,0.844,2.7,4.24,1.47,4.99,1.24,4.09
TATACTGGGTCAAAGGCCAGAGTACGAATGTCGA,6.17,7.37,3.19,3.85,5.01,2.33,0.331,3.3,0.721,3.59
ACTTACGGGTCAACGAAGTTATAGCACGCGTATA,2.94,3.94,2.05,3.18,2.32,3.73,0.0102,4.15,0.443,4.15
TCTCGGAGGACACGAAAAGTCAGAGCTCGACATC,1.7,0.139,-0.679,-0.502,0.0166,-0.0938,-0.142,0.141,-0.037,1.72
ATATGTAGGTGAAGGGTCATTCAGGTTGGTTCGC,8.51,8.85,6.44,4.69,6.22,5.27,2.24,5.79,1.46,3.3
TCTAGTTGGTCATGGAGGTCACACACGACGGGTA,2.58,3.96,1.39,1.01,3.56,4.8,2.15,4.97,2.88,3.77
CGAACTAGGTCATCGAGGACAGTGAATACATTGA,8.15,8.47,2.12,2.09,1.73,2.62,2.57,2.26,0.951,4
